# Measurements taken from PubChem BioAssay (NCI).
# The panel holds about 79,000 compounds, 15% with a hit somewhere; the sample as a whole holds those more often. Unmarked numbers belong to inactive results. Active and inactive are the calls of the source. Rule as the data show it: active = growth inhibition above about 70%; inactive = the rest.
# Experiment: NCI Yeast Anticancer Drug Screen. Data for the rad50 strain (AID 155);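 also: 0% = growth of vehicle-only cultures of the same strain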
# Details: S. cerevisiae rad50 strain growth inhibition; at 5.0 µM (retest, dose inferred, filed as 0.5); hits give high values
# In short: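 Relative growth inhibition (compound vs vehicle) was measured in yeast with a defined repair-gene alteration.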
row,Structure (SMILES),growth inhibition
1,Cc1ccc(-n2c(CSc3ccc(Cl)cc3)nnc2SCc2nc3ccccc3[nH]2)cc1,-22%
2,CC(=O)Nc1cccc(C(=O)O)c1,6%
3,COc1ccc2c(c1)CCCN2CCCCCCCCCN1CCCCC1,31%
4,CN(C)C(=O)/N=c1\ss/c(=N\C(=S)N(C)C)n1-c1ccccc1,-1%
5,Clc1ccc(-c2nnc(-c3ccccn3)o2)c(Cl)c1,4%
6,CC(O)CC(O)CC1CCCO1 (stereo not drawn),5%
7,CC[C@]1(O)C[C@H]2[C@@H]3CCc4cc(OC)ccc4[C@H]3CC[C@]2(C)[C@H]1O,-3%
8,CCCCCCCCCCCCCCCCCCOS(=O)(=O)O (tested in a mixture with another compound),1%
9,C/C(=N\NC(=S)N1CCCC1)c1nc2ncccc2[nH]1,-20%
10,CC(C)(C)C1=NN=C2c3ccccc3C(=O)C21 (stereo not drawn),0%
11,O=C(O)c1ccc(N=CC2CO2)cc1 (stereo not drawn),23%
12,CCC1(C)C(C#N)(C#N)C1(C#N)C#N,-18%
13,COc1ccc(N(C)Sc2ccccc2)cc1,-12%
14,C/C(CCn1[nH]c(=O)ccc1=O)=N\NS(=O)(=O)c1ccc(C)cc1,-3%
15,CCC[n+]1ccc(/C=N\NC(N)=S)c2ccccc21,22%
16,O=S1CCS(=O)C1c1ccccc1 (stereo not drawn),-1%
17,NC(=O)c1c(Cl)nc2n1CCS2,1%
18,CC(C)S(=O)(=O)ON1C(=O)c2ccc(N(C)C)cc2C1=O,14%
19,C=Cc1cc(=O)oc2cc(OC)ccc12,20%
20,O=[N+]([O-])c1cc(Cl)cc2c1nc(NCCO)c1ccccc12,76% (active)

row,Structure (SMILES),growth inhibition
1,c1ccc2nc3ccccc3nc2c1,-11%
2,Cc1cc(O)ccc1SC#N,-11%
3,CC1=C(C(=O)NCc2ccccc2)C(c2ccccc2O)C(C(=O)NCc2ccccc2)=C(C)N1,27%
4,Cc1occc1C(=S)Nc1ccc(Cl)c(COC(C)(C)C)c1,26%
5,CCN(CC)CCOc1c(I)cc(I)cc1I,2%
6,CCc1c(C(=O)OC)c(C(=O)OC)c(-c2ccccc2)n1CCn1c(CC)c(C(=O)OC)c(C(=O)OC)c1-c1ccccc1,-2%
7,O=C1/C(=C/c2ccc(Cl)cc2)CSC/C1=C\c1ccc(Cl)cc1,23%
8,COc1ccc(C2COc3cc(O)c(O)cc3C2)cc1OC (stereo not drawn),-10%
9,O=C1c2ccccc2C(=O)c2c1cc(O)c(O)c2O,17%
10,COc1cc[c]([Sn]([O][Sn]([Cl])([c]2ccc(OC)cc2)[c]2ccc(OC)cc2)[c]2ccc(OC)cc2)cc1,47%
11,O=C(N/C(=C\c1ccc(/C=C(\NC(=O)c2ccccc2)c2nc3ccccc3s2)cc1)c1nc2ccccc2s1)c1ccccc1,57%
12,Cn1c(=O)cc[nH]c1=O,-1%
13,CCOC(=O)C1=C(c2ccccc2)SC(c2ccccc2)N(C(C)C)C1=O (stereo not drawn),8%
14,S=C1NC2=C(CSC/C2=C\c2cccc(Br)c2)C(c2cccc(Br)c2)N1 (stereo not drawn),9%
15,c1ccc2[nH]c(CN(CCN(Cc3nc4ccccc4[nH]3)Cc3nc4ccccc4[nH]3)Cc3nc4ccccc4[nH]3)nc2c1,97% (active)
16,O=[N+]([O-])c1ccc(NC(=S)N/N=C(\c2ccccc2)c2ccccn2)cc1,8%
17,O=C(NCCl)Nc1ccccc1,-3%
18,O=Cc1[nH]c(=S)[nH]c(=O)c1CCCc1ccccc1,-15%
19,CCCC/C=C(/CCCCOCOCCOC)[Si](C)(C)C,-1%

# Same assay, conditions: S. cerevisiae rad50 strain growth inhibition; at 50.0 µM (retest, dose inferred, filed as 5.0); hits give high values
row,Structure (SMILES),growth inhibition
1,Cc1ccc(-n2c(CSc3ccc(Cl)cc3)nnc2SCc2nc3ccccc3[nH]2)cc1,8%
2,CC(=O)Nc1cccc(C(=O)O)c1,-2%
3,COc1ccc2c(c1)CCCN2CCCCCCCCCN1CCCCC1,36%
4,CN(C)C(=O)/N=c1\ss/c(=N\C(=S)N(C)C)n1-c1ccccc1,78% (active)
5,Clc1ccc(-c2nnc(-c3ccccn3)o2)c(Cl)c1,99% (active)
6,CC(O)CC(O)CC1CCCO1 (stereo not drawn),22%
7,CC[C@]1(O)C[C@H]2[C@@H]3CCc4cc(OC)ccc4[C@H]3CC[C@]2(C)[C@H]1O,98% (active)
8,CCCCCCCCCCCCCCCCCCOS(=O)(=O)O (tested in a mixture with another compound),63%
9,C/C(=N\NC(=S)N1CCCC1)c1nc2ncccc2[nH]1,97% (active)
10,CC(C)(C)C1=NN=C2c3ccccc3C(=O)C21 (stereo not drawn),57%
11,O=C(O)c1ccc(N=CC2CO2)cc1 (stereo not drawn),11%
12,CCC1(C)C(C#N)(C#N)C1(C#N)C#N,95% (active)
13,COc1ccc(N(C)Sc2ccccc2)cc1,64%
14,C/C(CCn1[nH]c(=O)ccc1=O)=N\NS(=O)(=O)c1ccc(C)cc1,-3%
15,CCC[n+]1ccc(/C=N\NC(N)=S)c2ccccc21,38%
16,O=S1CCS(=O)C1c1ccccc1 (stereo not drawn),28%
17,NC(=O)c1c(Cl)nc2n1CCS2,0%
18,CC(C)S(=O)(=O)ON1C(=O)c2ccc(N(C)C)cc2C1=O,35%
19,C=Cc1cc(=O)oc2cc(OC)ccc12,98% (active)
20,O=[N+]([O-])c1cc(Cl)cc2c1nc(NCCO)c1ccccc12,90% (active)

row,Structure (SMILES),growth inhibition
1,c1ccc2nc3ccccc3nc2c1,64%
2,Cc1cc(O)ccc1SC#N,53%
3,CC1=C(C(=O)NCc2ccccc2)C(c2ccccc2O)C(C(=O)NCc2ccccc2)=C(C)N1,27%
4,Cc1occc1C(=S)Nc1ccc(Cl)c(COC(C)(C)C)c1,74% (active)
5,CCN(CC)CCOc1c(I)cc(I)cc1I,98% (active)
6,CCc1c(C(=O)OC)c(C(=O)OC)c(-c2ccccc2)n1CCn1c(CC)c(C(=O)OC)c(C(=O)OC)c1-c1ccccc1,82% (active)
7,O=C1/C(=C/c2ccc(Cl)cc2)CSC/C1=C\c1ccc(Cl)cc1,37%
8,COc1ccc(C2COc3cc(O)c(O)cc3C2)cc1OC (stereo not drawn),60%
9,O=C1c2ccccc2C(=O)c2c1cc(O)c(O)c2O,95% (active)
10,COc1cc[c]([Sn]([O][Sn]([Cl])([c]2ccc(OC)cc2)[c]2ccc(OC)cc2)[c]2ccc(OC)cc2)cc1,95% (active)
11,O=C(N/C(=C\c1ccc(/C=C(\NC(=O)c2ccccc2)c2nc3ccccc3s2)cc1)c1nc2ccccc2s1)c1ccccc1,57%
12,Cn1c(=O)cc[nH]c1=O,3%
13,CCOC(=O)C1=C(c2ccccc2)SC(c2ccccc2)N(C(C)C)C1=O (stereo not drawn),67%
14,S=C1NC2=C(CSC/C2=C\c2cccc(Br)c2)C(c2cccc(Br)c2)N1 (stereo not drawn),98% (active)
15,c1ccc2[nH]c(CN(CCN(Cc3nc4ccccc4[nH]3)Cc3nc4ccccc4[nH]3)Cc3nc4ccccc4[nH]3)nc2c1,95% (active)
16,O=[N+]([O-])c1ccc(NC(=S)N/N=C(\c2ccccc2)c2ccccn2)cc1,73% (active)
17,O=C(NCCl)Nc1ccccc1,62%
18,O=Cc1[nH]c(=S)[nH]c(=O)c1CCCc1ccccc1,79% (active)
19,CCCC/C=C(/CCCCOCOCCOC)[Si](C)(C)C,-1%
